We go through 103 compounds from PubChem BioAssay AID2551 (National Center for Advancing Translational Sciences (NCATS), 2010).

The structures appear in SMILES notation. About 17,000 (5.5%) of roughly 310,000 compounds were called active. A call without a number means that no potency is given here. Not shown: some 11% with an inconclusive outcome. Calls come from the whole dose curve; as a rule, active = well fitted inhibition curve with a large enough effect; inconclusive = small, poorly fitted or top-dose-only effect, or effect the other way; inactive = no such curve, though single readings can be large or run the other way. Only a selection was taken, and actives are over-represented in it overall.
Potency is the fitted concentration of half-maximal effect.

Nuclear receptor ROR-gamma (Mus musculus), sequence (P51450 whole entry, looked up, the tested form may be a part): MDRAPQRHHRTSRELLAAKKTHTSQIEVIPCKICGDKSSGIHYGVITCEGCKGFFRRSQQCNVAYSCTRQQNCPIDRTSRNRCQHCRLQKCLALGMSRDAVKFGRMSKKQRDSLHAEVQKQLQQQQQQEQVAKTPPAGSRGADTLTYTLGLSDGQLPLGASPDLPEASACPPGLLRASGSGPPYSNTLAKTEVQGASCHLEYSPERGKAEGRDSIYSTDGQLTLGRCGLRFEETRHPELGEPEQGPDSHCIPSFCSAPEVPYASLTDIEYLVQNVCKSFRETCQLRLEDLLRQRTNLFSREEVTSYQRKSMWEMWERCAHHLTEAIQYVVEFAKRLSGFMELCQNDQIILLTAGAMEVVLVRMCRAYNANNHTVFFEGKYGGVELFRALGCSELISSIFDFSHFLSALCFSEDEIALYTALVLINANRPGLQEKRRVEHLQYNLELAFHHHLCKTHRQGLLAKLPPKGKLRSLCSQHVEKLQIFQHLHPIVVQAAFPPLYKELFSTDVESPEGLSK

The test addresses Nuclear receptor ROR-gamma (Mus musculus) (UniProt P51450). Description: qHTS for inhibitors of ROR gamma transcriptional activity. Note: nearly all actives have a fitted effect of over 60% in size. To be noted: Drosophila S2 Gal4-RORgamma UAS-luciferase reporter, 20 h; series mostly up to 53.6 µM. The essentials:
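In this cell-based reporter format, copper sulfate (700 uM final) drives Gal4–ROR gamma fusion expression from a metallothionein promoter in Drosophila Schneider cells; compounds preincubated 1 hr, reporter read after 20 hr at ambient temperature.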
(In qHTS, concentration-response curves come from the screen itself.)
For the compound `CCOC(=O)N1CCN(Cc2nc3cc(NC(=O)CC)ccc3n2CC)CC1`, the Potency entry is “inactive”.
As to `CCOc1ccc(CC(=O)NC2CCN(Cc3ccccc3)CC2)cc1`, the activity change, negative = inhibition is 11.1% [at 1.91 µM] (inactive).
As for `CCOC(=O)C1=C(C)NC(=O)NC1c1ccccc1` (stereo not drawn), the Potency entry is “inactive”.
Still for that read-out and setting: then `Cc1ccc(C)c(NC(=S)NNC(=O)c2csc(C)c2)c1`, with 3.55 µM (active).
For the compound `C=CCNc1scc(-c2ccccc2)[n+]1CC=C`, the Potency was 12.6 µM (active).
Turning to `CC(NCC(=O)Nc1cc(Cl)cc(Cl)c1)c1ccccc1` (stereo not drawn), the Potency entry was “inactive”.
For the compound `Oc1ccc(/C=N/NC2=NCCCCC2)c(O)c1`, the Potency is 11.2 µM (active).
As to `COC(=O)c1ccccc1NC(=O)CSc1n[nH]c(-c2ccncc2)n1`, the Potency entry is “inactive”.
With `Cc1ccc(/C=N/NC(=O)c2cc3ccccc3cc2O)o1`, the Potency was 1.41 µM (active).
The same measure, in the same setting: under `Cc1ccc(-n2c(SCC(=O)NCCC3=CCCCC3)nc3n[nH]c(C)c3c2=N)cc1Cl` stands “inactive”; under `O=C(N/N=C1\CCSC1)c1cc(Cl)ccc1O`, 11.2 µM (active); under `CCOc1ccc(N(C(=O)c2snc(C(N)=O)c2N)C(C(=O)NCC2CCCO2)c2c[nH]c3ccccc23)cc1` (stereo not drawn), “inactive”.
As to `CCC(CC)COC(=O)C1=C(C)NC(=O)NC1c1ccc([N+](=O)[O-])cc1` (stereo not drawn), the activity change, negative = inhibition was -0.183% [at 1.91 µM] (inactive).
Consider `O=C(Nc1nnc(-c2ccc(Cl)cc2)o1)c1ccccc1Br`, for which the Potency is 2.51 µM (active).
For `CCCCn1c(N)c(N(CCOC)C(=O)c2oc3ccc(OC)cc3c2C)c(=O)[nH]c1=O`, the Potency result is “inactive”.
In the case of `COc1ccccc1/C=N\Nc1cc(C)nc(-n2nc(C)cc2C)n1`, the Potency is 0.251 µM (active).
The same measure, in the same setting: then `O=C(NCc1ccccn1)c1cc(Br)ccc1Cl`, with “inactive”.
The same measure, in the same setting: then `Cc1ccccc1NC(=O)CCNS(=O)(=O)c1ccc2[nH]c(=O)oc2c1`, with “inactive”; and `C=CCOc1ccc(/C=C2/C(=O)ON=C2C)cc1OCC`, with “inactive”.
For `O=C(NCCCN1CCOCC1)C1CCCN(S(=O)(=O)N2CCCCC2)C1` (stereo not drawn), the Potency result was “inactive”.
The same measure, in the same setting: then `C=C1C(=O)C23C(O)C1CCC2[C@]12COC3(O)C(O)C1C(C)(C)CC[C@H]2O` (stereo partly drawn), with 0.708 µM (active).
Take `Cc1cccc(NS(=O)(=O)c2cc(Cl)ccc2Cl)n1`: the Potency result is “inactive”.
Still for that read-out and setting: under `CC(N=Cc1nc(-c2ccccc2)oc1O)c1ccccc1` (stereo not drawn) stands “inactive”; under `COc1cccc(C2c3[nH]c4ccccc4c3CCN2Cc2cccc(C)n2)c1` (stereo not drawn), 12.6 µM (active).
Regarding `CC(=O)N1c2ccc(S(=O)(=O)N3CCCC(C(=O)Nc4cccc(Cl)c4)C3)cc2CC1C` (stereo not drawn), the Potency result is “inactive”.
On to `Cc1cccc(Br)c1`, for which the Potency entry was “inactive”.
Take `CC1(C)C(C=C(Cl)Cl)C1C(=O)NC(O)C(=O)c1ccccc1` (stereo not drawn): the Potency entry is “inactive”.
Same read-out and setting: then `Cc1cccn2c(=O)c3cc(C(=O)NCC4CCCO4)c(=N)n(Cc4ccc(F)cc4)c3nc12` (stereo not drawn), with “inactive”; and `CCOc1ccc(/C=N/NC(N)=S)cc1`, with 5.01 µM (active).
Same read-out and setting: then `COCCCNC(=S)N(Cc1ccccc1)Cc1ccc(F)cc1`, with 15.8 µM (active); and `Cc1nc2ccccc2cc1OCc1ccc(F)cc1`, with “inactive”.
For `CCn1cc(CCC(=O)NCc2ccc(F)cc2)c2ccccc21`, the Potency entry is “inactive”.
Regarding `Cc1cccc(C)c1NC(=O)CS(=O)CC(=O)N1CCN(c2ccccc2)CC1` (stereo not drawn), the Potency entry was “inactive”.
As for `CC1=C(C(=O)OC(C)(C)C)C(c2ccc(Br)cc2)NC(=O)N1CCCC(=O)O` (stereo not drawn), the Potency result was “inactive”.
Consider `Brc1ccc2nc(N3CCCC3)sc2c1`, for which the Potency entry is “inactive”.
On the same count and under the same terms, then `COC(=O)CN1C(=O)[C@H]2[C@@H](/C=C/c3ccccc3)N3C(=O)CN(CC4CC4)C(=O)[C@@]3(Cc3ccccc3)[C@H]2C1=O`, with “inactive”.
For the compound `C=CCNC(=S)NNc1ncnc2sc3c(c12)CC(C)(C)OC3`, the Potency was 1.26 µM (active).
Regarding `O=C(Nc1c2c(nn1-c1ccccc1)CS(=O)(=O)C2)C1CCCC1`, the Potency result was “inactive”.
On to `CSc1ccccc1NC(=O)c1ccc2c(c1)CCN2S(C)(=O)=O`, for which the Potency entry was “inactive”.
The same measure, in the same setting: under `COc1ccc(Cc2nc3ccc(C(=O)N4CCC(N(C)C)C4)cc3o2)cc1` (stereo not drawn) stands “inactive”; under `Cc1ccc(S(=O)(=O)c2nc(-c3cccs3)oc2NCc2cccnc2)cc1`, “inactive”; under `COc1ccc(N2C(=O)CC(Sc3n[nH]c(-c4ccc(C)cc4)n3)C2=O)cc1` (stereo not drawn), 20 µM (active).
Same read-out and setting: under `CCOC(=O)c1ccc(NC(=O)CNC(=O)c2ccco2)cc1` stands “inactive”; under `Cc1cnc(CN(C)C(=O)CC2C(=O)NCCN2Cc2cccc(F)c2F)[nH]1` (stereo not drawn), “inactive”.
For `COc1ccc(CCNS(=O)(=O)c2ccc(Cl)s2)cc1OC`, the Potency result was “inactive”.
As to `CCOC(=O)c1ccc(NC(=S)N2CCN(c3ccccn3)CC2)cc1`, the Potency entry is “inactive”.
The same measure, in the same setting: under `CC(=O)N1CCCc2cc(S(=O)(=O)N3CCCC(C(=O)NCc4ccc(Cl)cc4)C3)ccc21` (stereo not drawn) stands “inactive”; under `Cc1ccc(S(=O)(=O)NCC2CCC(C(=O)N3CCOCC3)CC2)cc1` (stereo not drawn), “inactive”.
On the same count and under the same terms, then `COc1cc(/C=N/n2c(C)n[nH]c2=S)ccc1OCc1ccccc1`, with 6.31 µM (active).
On the same count and under the same terms, under `CN(C(=O)C1CCN(c2ncnc3c2nc2n3CCCCC2)CC1)C1CCCCC1` stands “inactive”; under `CC(C)CCn1cnc2c1c(=O)n(CC(=O)NC(N)=O)c(=O)n2Cc1ccccc1`, “inactive”.
Regarding `O=c1cc(-c2ccc(O)cc2)oc2c(-c3cc(-c4cc(=O)c5c(O)cc(O)cc5o4)ccc3O)c(O)ccc12`, the Potency result is “inactive”.
Same read-out and setting: then `CCc1nc2cccnc2n1-c1ccc(C(=O)O)cc1`, with “inactive”; and `O=C(Nc1ccc(S(=O)(=O)Nc2ncccn2)cc1)C12CC3CC(CC(C3)C1)C2`, with “inactive”.
The same measure, in the same setting: under `Fc1ccc(-c2ccc(CNCc3ccccn3)o2)cc1Cl` stands 11.2 µM (active); under `COc1ccc(S(=O)(=O)N2CCC(C(=O)N3CCCC3)CC2)cc1C`, “inactive”.
Same read-out and setting: under `COc1ccc(-c2nn(-c3ccccc3)cc2/C=C\C(=O)N2CCOCC2)cc1[N+](=O)[O-]` stands “inactive”; under `COc1ccc2nc(Nc3nc4cc5c(cc4s3)OCCO5)sc2c1`, 12.6 µM (active); under `CC1CC(C)CN(CCCNC(=O)Cn2ncc3c([nH]c4ccccc43)c2=O)C1` (stereo not drawn), “inactive”.
For the compound `COc1ccc(CC(=O)Nc2ccc(C(=O)NC(C)(C)C)cc2)cc1`, the Potency result was “inactive”.
For `Cc1[nH]n(-c2ccccc2)c(=O)c1N=Nc1ccccc1C(=O)N1CCCCC1`, the Potency result was “inactive”.
Still for that read-out and setting: under `O=c1c([N+](=O)[O-])cc(C(F)(F)F)cn1Cc1cccc(Cl)c1` stands “inactive”; under `CNC(=O)c1[nH]cnc1C(=O)N[C@@H](CC(C)C)C(=O)OCc1ccccc1`, 10 µM (active); under `CCN(CC)c1ccc(C(=O)NNC(=O)CCc2nc3ccccc3c(=O)[nH]2)cc1`, “inactive”.
Same read-out and setting: then `Cc1ccc(NC(=O)CN(C)C(=O)COC(=O)C(C)(C)Oc2ccc(Cl)cc2)cc1`, with “inactive”.
On the same count and under the same terms, then `CCOc1ccccc1NC(=O)C12CC3CC(C1)CC(c1ccc(C)cc1)(C3)C2`, with “inactive”; and `O=C(c1cccc(Br)c1)N1CCN(C2=NS(=O)(=O)c3ccccc32)CC1`, with “inactive”; and `O=C(NC1CCN(S(=O)(=O)c2ccc(F)cc2)CC1)c1ccccc1`, with “inactive”.
With `CCOC(=O)CSc1nc(N2CCOCC2)c2c(c1C#N)CC(C(C)C)OC2` (stereo not drawn), the Potency result was “inactive”.
For the compound `COc1cc(C(C(=O)NC2CCCC2)N(Cc2ccccc2)C(=O)c2snc(C(N)=O)c2N)ccc1O` (stereo not drawn), the Potency result was “inactive”.
With `Nc1ncc(CN2CCCC(C(=O)Nc3ccc(-c4ccco4)cc3)C2)cn1` (stereo not drawn), the Potency entry is “inactive”.
Still for that read-out and setting: under `Cc1ccc(S(=O)(=O)N(C)C)cc1NC(=O)COC(=O)C1COc2ccccc2O1` (stereo not drawn) stands “inactive”; under `O=C(Nc1nnc(C2CC2)s1)c1ccccn1`, 1.12 µM (active).
The same measure, in the same setting: then `Cc1cc(C)nc(N/N=C/c2ccc([N+](=O)[O-])o2)n1`, with “inactive”.
Consider `Cc1cccc(NC(=O)COC(=O)CCc2ccccc2)c1C`, for which the activity change, negative = inhibition is -18.4% [at 1.91 µM] (inactive).
Regarding `CC1CCCC(C)N1C(=O)CSc1nnnn1C1CCCC1` (stereo not drawn), the Potency entry is “inactive”.
Consider `O=C1CCCc2c1nc(-c1cccc(Cl)c1)n2O`, for which the Potency entry is “inactive”.
With `COc1ccc(-n2c(C)csc2=S)cc1`, the Potency entry is “inactive”.
Same read-out and setting: then `CN(Cc1ccccn1)Cc1nc(-c2ccc(Cl)cc2)no1`, with “inactive”; and `CC1CCC2CCCCC2N1C(=O)c1cc([N+](=O)[O-])cc([N+](=O)[O-])c1` (stereo not drawn), with “inactive”.
Still for that read-out and setting: under `Cc1cc(C)nc(-n2nc(C)cc2NC(=O)c2ccc(F)cc2F)n1` stands 0.178 µM (active).
`COc1cc(C(=O)Nn2c(CC(C)C)nc3ccccc3c2=O)cc(OC)c1OC`: the activity change, negative = inhibition is -37% [at 1.91 µM] (inactive).
`CCCCn1c(=S)[nH]c2ccccc2c1=O`: the Potency was 2.82 µM (active).
Still for that read-out and setting: then `CC(C)(C)NS(=O)(=O)c1ccc(NC(=O)C2CCCO2)cc1` (stereo not drawn), with “inactive”.
Consider `NC(=O)C(=O)N/N=C/c1ccc([N+](=O)[O-])o1`, for which the activity change, negative = inhibition is -19.4% [at 10 µM] (inactive).
Turning to `Cc1nc2ccccc2n1CC(=O)N/N=C/c1cccs1`, the Potency result was “inactive”.
The same measure, in the same setting: under `O=c1c(O)c(-c2ccc(O)cc2)oc2ccccc12` stands 7.94 µM (active); under `CC(=O)Oc1ccc(-c2nc3c(C)cccc3c(=O)o2)cc1`, “inactive”.
On the same count and under the same terms, then `COc1ccc(NC(=O)NN2CCN(C)CC2)c(OC)c1`, with “inactive”.
As to `Cc1oc2c(c1C(=O)N1CCOCC1)C(=O)c1ccccc1C2=O`, the Potency is 3.98 µM (active).
On to `Cc1cc(C)c2nc(NC(=O)C3CCCO3)sc2c1` (stereo not drawn), for which the Potency result is “inactive”.
As for `COc1cc(/C=N/NC(=O)c2ccoc2C)ccc1OCCN1CCCCC1`, the Potency result is “inactive”.
On the same count and under the same terms, then `CC(OC(=O)c1ccc2ccccc2n1)C(=O)c1ccccc1` (stereo not drawn), with “inactive”.
`CC(=O)NC(C)c1nc2ccccc2n1Cc1ccccc1F` (stereo not drawn): the Potency result is “inactive”.
Same read-out and setting: then `Cc1ccn2c(=O)c(C(=O)NCCC3=CCCCC3)c(O)nc2c1`, with “inactive”.
Consider `CC1CCN(Cc2nc(-c3ccc(Cl)cc3)no2)CC1`, for which the Potency result was “inactive”.
Still for that read-out and setting: then `CC1(c2ccc(Cl)cc2)NC(=O)N(CC(=O)c2ccc3c(c2)OCO3)C1=O` (stereo not drawn), with “inactive”; and `Cc1ccc(C)c(N2CCN(S(=O)(=O)c3c(C)[nH]c(C)c3C(=O)N3CCCC3)CC2)c1`, with “inactive”.
In the case of `Cc1coc(C)c1C(=O)CC1(O)C(=O)N(C)c2ccc(Cl)cc21` (stereo not drawn), the Potency entry is “inactive”.
The same measure, in the same setting: then `O=C1CN(C(=O)c2cc(F)cc(F)c2)c2ccccc2N1`, with “inactive”; and `Nc1nnn(CC(=O)N/N=C/c2ccccc2)n1`, with “inactive”; and `O=C(CCn1ccc([N+](=O)[O-])n1)Nc1nccs1`, with “inactive”.
On to `CC(=O)c1ccc(N2CCN(S(=O)(=O)c3ccc4c(c3)CC(=O)N4C)CC2)cc1`, for which the Potency result was “inactive”.
